Entries with a potency or affinity are not part of this list. Results filed as inconclusive are left out. Active and inactive are the calls of the source.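 How the source made its calls: active means signal loss from cell killing with fitted potency at or below twice the top valid dose; inconclusive means flat drop of 30 to 70%, or unreliable curve fit; inactive means opposite direction, flat within 30%, or weaker potency.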
test: A549 cell cytotoxicity, dose response, cytotoxicity control, cherry-picks, 26 µM top dose (AID 1053119); settings: A549 viability, CellTiter-Glo ATP luminescence, 72 h; series mostly up to 26 µM; activity change, negative = cytotoxicity: at the top concentration;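 further: 0% = neutral control wells and -100% = 10 µM mitoxantrone wells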

| SMILES | activity change, negative = cytotoxicity |
| --- | --- |
| CO[C@H]1CN(C)C(=O)c2cc(NC(C)=O)ccc2OC[C@@H](C)N(C(=O)CN2CCOCC2)C[C@H]1C | -2.74% (inactive) |
| COc1cccc(-c2ccc3c(c2)[C@@H]2[C@@H](CCN2S(=O)(=O)c2cccc(OC)c2)[C@H](CO)N3)c1 | -8.83% (inactive) |
| COc1ccc(-c2oc3ncnc(NCCCN4CCOCC4)c3c2-c2ccc(OC)cc2)cc1 | -31% (inactive) |
| O=C(Nc1nc(-c2ccncc2)cs1)C1COc2ccccc2O1 (configuration not stated) | -13.6% (inactive) |
| Cc1ccc(Nc2nnc(SCc3ccccc3)s2)cc1 | -8.6% (inactive) |
| CO[C@@H]1CN(C)C(=O)c2cc(NC(=O)Nc3ccc(Cl)c(Cl)c3)ccc2OC[C@H](C)NC[C@H]1C | 2.06% (inactive) |
| COc1ccc(CCNC(=O)C2CCN(Cc3nc(-c4ccccc4F)oc3C)CC2)cc1OC | 13.1% (inactive) |
| Cc1ccc(CS(=O)Cc2ccc(C(=O)NC3CCCC(C)C3C)o2)cc1 (configuration not stated) | 6.25% (inactive) |
| Cc1ccc(C(O)c2ncc(-c3cccc4ccccc34)[nH]2)cc1F (configuration not stated) | -1% (inactive) |
| C[C@H]1CN([C@@H](C)CO)C(=O)c2cc(-c3ccccc3)cnc2O[C@H]1CN(C)Cc1ccccc1 | -3.41% (inactive) |
| COc1ncccc1C(=O)NC1CCCc2c1cnn2-c1ccc(C)c(C)c1 (configuration not stated) | -11.4% (inactive) |
| COc1ccc(C)cc1N(CC(=O)Nc1cccc(N(C)S(C)(=O)=O)c1)S(C)(=O)=O | -12.4% (inactive) |
| CN1c2ccc(-c3ccccc3)cc2[C@H]2[C@H](CCN2C(=O)CN2CCOCC2)[C@@H]1CO | 23.2% (inactive) |
| CN(C)c1ccc(-c2ccnc3c2CC(C)(C(=O)NCC2CC2)O3)cc1 (configuration not stated) | -1% (inactive) |
| CC(C)Cc1nnc(NC(=O)CSc2nc(N)cc(=O)[nH]2)s1 | -9.89% (inactive) |
| N#Cc1ccc(-c2ccc3c(c2)[C@@H]2[C@@H](CCN2S(=O)(=O)c2cccc(F)c2)[C@@H](CO)N3)cc1 | -2.88% [at 23.5 µM] (inactive) |
| CO[C@@H]1CN(C)C(=O)c2ccc(NC(=O)c3ccc(-c4ccccc4)cc3)cc2OC[C@@H](C)NC[C@@H]1C | -9.52% (inactive) |
| O=C(CSc1nc2ncc(Cl)cc2[nH]1)c1c[nH]c2ccccc12 | 3.79% (inactive) |
| COC(=O)C[C@@H]1CC[C@@H]2[C@@H](COc3ccc(NC(=O)Cc4cccs4)cc3C(=O)N2C)O1 | 6.73% (inactive) |

| SMILES | activity change, negative = cytotoxicity |
| --- | --- |
| C[C@@H](O)C#Cc1ccc2c(c1)O[C@@H](CN(C)C)[C@@H](C)CN([C@@H](C)CO)S2(=O)=O | 1.66% (inactive) |
| COc1cccc(-c2ccc3c(c2)[C@H]2[C@H](CCN2S(=O)(=O)c2cccc(OC)c2)[C@H](CO)N3)c1 | -8.97% (inactive) |
| COCC(=O)Nc1ccc2c(c1)C(=O)N(C)[C@H]1CC[C@H](CC(=O)NCc3ccccc3Cl)O[C@H]1CO2 | -11.8% (inactive) |
| COc1ccc([N+](=O)[O-])cc1NS(=O)(=O)c1ccc(C(=O)N2CCCC2)cc1 | -5.09% (inactive) |
| O=C(Nc1ccccc1F)N1C[C@H]2[C@@H](c3ccccc31)[C@@H](CO)N2C(=O)C1CC1 | -9.56% (inactive) |
| S=C(NCC1CCCO1)Nc1ccc(Cl)cc1Cl (configuration not stated) | -10.4% (inactive) |
| COC(=O)C[C@H]1CC[C@H]2[C@H](COc3ccc(NC(=O)Cc4cccs4)cc3C(=O)N2C)O1 | -7.75% (inactive) |
| C[C@H](CO)N1C[C@H](C)[C@H](CN(C)C)Oc2cc(C#C[C@@H](C)O)ccc2S1(=O)=O | 14.3% (inactive) |
| O=C(CCC(=O)c1cccs1)NCc1cccnc1 | 2.94% (inactive) |
| COC(=O)c1c(NC(=O)CN2CCN(c3ccccc3Cl)CC2)sc(C)c1C | -11.6% (inactive) |
| Cc1cccc(N2CCN(S(=O)(=O)c3cn(C)cn3)CC2)c1C | -6.39% (inactive) |
| CN(C)C(=O)c1ccc(-c2ccc3c(c2)[C@@H]2[C@@H](CCN2C(=O)c2ccc(F)cc2)[C@H](CO)N3C)cc1 | -11.7% (inactive) |
| C[C@H]1CN([C@@H](C)CO)C(=O)c2cc(NC(=O)C3CCCCC3)ccc2O[C@H]1CN(C)Cc1ccc(-c2ccccc2)cc1 | -12.8% (inactive) |
| O=C(OCC(O)C(O)COC(=O)c1ccccc1)c1ccccc1 (configuration not stated) | -13.2% (inactive) |
| Nc1nc(-c2cc3c(cc2Cl)OCCO3)cs1 | -2.27% (inactive) |
| C[C@@H]1CN([C@H](C)CO)C(=O)c2cc(-c3ccccc3)cnc2O[C@H]1CN(C)Cc1ccccc1 | -7.15% (inactive) |
| COCC(=O)Nc1ccc2c(c1)C(=O)N(C)[C@H]1CC[C@H](CC(=O)NCc3ccccc3Cl)O[C@@H]1CO2 | -12% [at 23.5 µM] (inactive) |
| Cc1cc(C)c(S(=O)(=O)Nn2cnnc2)c(C)c1 | -12.4% (inactive) |

From PubChem BioAssay AID1053119 (Broad Institute, 2014)
